Bioassay records as filed in PubChem BioAssay.
VACV Venus inh = inhibitors of vaccinia virus (Venus reporter). Vaccinia virus Venus reporter expression, fluorescence. 330,000 compounds, 0.46% hits. AID 720580. Potency, µM (top dose mostly 36.5 µM), inactives show at the highest dose activity change, negative = inhibition, hits mostly inhibitors; calls by dose curve; tested in A549 cells; further: nearly all actives have a fitted effect of over 30% in size
AMA1-RON2 inh = AMA1-RON2 (P. falciparum) interaction inhibition. AlphaScreen AMA1-biotinylated RON2 peptide binding. AID 720542. Potency, µM (top dose mostly 58.2 µM), inactives show at the top dose activity change, negative = inhibition, most hits filed as inhibitors. 360,000 compounds, 0.2% hits;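 further: 0% = vehicle wells and -100% = peptide control; nearly all actives have a fitted effect of over 45% in size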
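AMA1 (3D7) with his tag at 25 nM final met compounds first, then biotinylated RON2 peptide at 25 nM; detection used donor plus acceptor beads, 10 µg/mL apiece, read by AlphaScreen after 30 min at room temperature.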
VACV mCherry inh = vaccinia inhibition (mCherry reporter). Potency, µM (series often up to 36.5 µM), for the others: at the top dose activity change, negative = inhibition, actives largely listed as inhibitors. 310,000 compounds, 0.63% hits. Vaccinia virus mCherry reporter infection, fluorescence; calls by dose curve; tested in A549 cells; further: nearly all actives have a fitted effect of over 35% in size
Pf growth 96h = P. falciparum growth inhibition at 96 hours; P. falciparum luciferase reporter growth, 96 h; Potency, µM (titrated, usually from 28.7 µM), inactives show top-dose activity change, negative = inhibition, hits mostly inhibitors; 320,000 compounds, 6.9% hits; AID 504834
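Two parasite generations (96 h, 37 C, 5% CO2) of compound exposure in infected erythrocytes (0.05% parasitemia, 2% hematocrit). Luciferase-reporter P. falciparum; decreased luminescence indicates inhibited growth, aimed at apicoplast-acting delayed death.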
Pf growth 48h = inhibits P. falciparum growth in the first generation, 48 h | P. falciparum luciferase growth in erythrocytes, 48 h | Potency, µM (series often up to 28.7 µM), for inactives: at the highest dose activity change, negative = inhibition, actives largely listed as inhibitors | 310,000 compounds, 5.9% hits | AID 504832
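Read-out is firefly luciferase luminescence from an integrated reporter in P. falciparum, so falling signal marks reduced parasite growth. Infected erythrocytes were at 2% hematocrit and 0.1% parasitemia (final) in Albumax-supplemented RPMI 1640.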
An asterisk follows results filed as active; [ ] = another dose, or the depositor's remark. Shown are actives, neighbours in structure and some others; about 8.7% of the full set was active somewhere. Unless noted, the call rests on the fitted dose curve; in most records, active means well fitted curve in the direction sought with a large enough effect; inconclusive means small, poorly fitted or top-dose-only effect, or another doubt; inactive means no such curve, though single readings can be large; an effect the other way counts as inactive or inconclusive. Unless noted, on the % scale 0 is the no-effect control and ±100 the full control effect; potency means the concentration at half of the fitted maximal effect.

What do the screens show for `COc1cccc(CNC(=O)c2cc(C3CC3)nc3c2cnn3C(C)C)c1`?
AMA1-RON2 inh: 3%; Pf growth 96h: 3.3µM*; Pf growth 48h: 4.7µM*

How did CCn1c(SCc2ccc(F)cc2Cl)nnc1-c1nonc1NC(C)=O do in these assays?
VACV Venus inh: -17%; VACV mCherry inh: -22%

How did CCOC(=O)c1ccc(NC(=S)NCCc2ccccc2)cc1 do in these assays?
VACV Venus inh: -13%; AMA1-RON2 inh: -29%; Pf growth 96h: 13µM*; Pf growth 48h: inconclusive

Results for COc1cc(O)c(C(CCN2CCCCC2)c2cc(OC)c(OC)c(OC)c2)c(OC)c1 (stereo not drawn) ?
VACV Venus inh: -25%; AMA1-RON2 inh: 3%; VACV mCherry inh: -5%; Pf growth 96h: 1.9µM*; Pf growth 48h: 0.74µM*

How did Cc1cc(C(C)(C)CC(C)(C)C)ccc1OCCOCC[N+](C)(C)Cc1ccccc1 do in these assays?
VACV Venus inh: 10µM*; AMA1-RON2 inh: -16%; VACV mCherry inh: 10µM*; Pf growth 96h: 0.47µM*; Pf growth 48h: 1.7µM*

Results for CN1CCN(C2CCN(S(=O)(=O)c3ccc(C(C)(C)C)cc3)CC2)CC1 ?
VACV Venus inh: -17%; AMA1-RON2 inh: 11%; VACV mCherry inh: -4%; Pf growth 96h: -2%; Pf growth 48h: 1%

How did CCCn1c(N)c(C(=O)CSc2nnc(N)s2)c(=O)[nH]c1=O do in these assays?
AMA1-RON2 inh: 0%; Pf growth 96h: inconclusive; Pf growth 48h: -8%

Results for CCN(CC)S(=O)(=O)c1ccc(C(=O)NCCSc2c(-c3ccc(F)cc3)[nH]c3ccccc23)cc1 ?
VACV Venus inh: -29%; VACV mCherry inh: inconclusive

What do the screens show for `O=C(O)c1cccc(-c2nc(-c3ccccc3C(F)(F)F)no2)c1`?
Pf growth 96h: inconclusive; Pf growth 48h: 4.1µM*

What do the screens show for `Cc1nc(SCC(=O)Nc2cc(S(=O)(=O)N3CCOCC3)ccc2Cl)nc(C)c1C`?
AMA1-RON2 inh: 15%; Pf growth 96h: 15µM*; Pf growth 48h: inconclusive

How did O=C(CSc1cc(Cl)ccc1Cl)NCC1CCCO1 (stereo not drawn) do in these assays?
AMA1-RON2 inh: -4%; Pf growth 96h: 10µM*; Pf growth 48h: 14%

What do the screens show for `CCn1cc(C(=O)NCCc2ccccc2)c(=O)c2cc(F)c(N3CCN(C)CC3)cc21`?
VACV Venus inh: -28%; AMA1-RON2 inh: -7%; VACV mCherry inh: inconclusive; Pf growth 96h: inconclusive; Pf growth 48h: 10µM*

How did O=C(CNS(=O)(=O)c1ccccc1)OCC(=O)c1c[nH]c2ccccc12 do in these assays?
AMA1-RON2 inh: 8%; Pf growth 96h: 4.1µM*; Pf growth 48h: 8.3µM*

How did O=S(=O)(c1ccc2ncccc2c1)N1CCN(c2nc(-c3cccs3)nc3ccccc23)CC1 do in these assays?
VACV Venus inh: -18%; VACV mCherry inh: -1%

What do the screens show for `Cc1ccc(/C=N/n2nnnc2N)cc1`?
VACV Venus inh: -3%; AMA1-RON2 inh: 2%; VACV mCherry inh: -2%

How did CC1Cc2ccccc2N1C(=O)CNCCCN(C)C (stereo not drawn) do in these assays?
VACV Venus inh: 7%; AMA1-RON2 inh: -1%; Pf growth 96h: -22%

Results for COc1ccc2nc(Sc3c([N+](=O)[O-])nc(C)n3Cc3ccccc3)[nH]c2c1 ?
AMA1-RON2 inh: -3%; Pf growth 96h: inconclusive; Pf growth 48h: 23%

What do the screens show for `COc1ccc(Cl)cc1NC(=O)Nc1ccccc1SC`?
AMA1-RON2 inh: -2%; Pf growth 96h: 38%[5.75 µM]; Pf growth 48h: 14%[5.75 µM]

Results for COc1cccc2nc3c(C(=O)NCCN(C)C)cccc3cc12 ?
VACV Venus inh: 4.5µM*; AMA1-RON2 inh: 3%; VACV mCherry inh: 3.5µM*

Results for CCOc1cc(CNCCc2c[nH]c3ccccc23)cc(Cl)c1OCC ?
VACV Venus inh: 11µM*; AMA1-RON2 inh: inconclusive; VACV mCherry inh: inconclusive; Pf growth 96h: inconclusive; Pf growth 48h: inconclusive

What do the screens show for `O=C(NC1CCCN(Cc2ccc(Cl)cc2)C1)c1c(F)ccc(F)c1F` (stereo not drawn)?
VACV Venus inh: -15%; AMA1-RON2 inh: 30%; VACV mCherry inh: -22%; Pf growth 96h: 4.7µM*; Pf growth 48h: -12%
